Experiments:
[1] = tested on: JAK1(JH2domain-pseudokinase)
LOK = tested on: T1, LOK
T1 construct: gene STK10

[2] = tested on: JAK3(JH1domain-catalytic)
[3] = tested on: JAK2(JH1domain-catalytic)
IKK-epsilon = tested on: T2, IKK-epsilon
T2 construct: gene IKBKE

JNK3 = tested on: T3, JNK3
T3 construct: gene MAPK10

IKK-beta = tested on: T4, IKK-beta
T4 construct: gene IKBKB

JNK2 = tested on: T5, JNK2
T5 construct: gene MAPK9

JNK1 = tested on: T6, JNK1
T6 construct: gene MAPK8

[4] = tested on: JAK1(JH1domain-catalytic)
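Further: kd values determined as follow-up on hits from a single-replicate KINOMEscan panel screen.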

SMILES: Cn1ccc2ncnc(Oc3ccc(NC(=O)Nc4cccnc4)c(Cl)c3)c21
- Kd (KIT): 47 nM

SMILES: Cc1ccc(NC(=O)c2cccc(C#N)c2)cc1-c1ccc(C(=O)Nc2ccncc2)cc1 [GSK1398463]
- Kd (KIT): 310 nM
- Kd (LCK): 560 nM

SMILES: CC(=O)Nc1n[nH]c2ncc(-c3ccccc3)cc12 [SB-548492]
- Kd [1]: 380 nM

SMILES: COc1cc2ncnc(Nc3ccc(OCc4ccccc4Br)c(Cl)c3)c2cc1OC.Cl [GI261590]
- Kd (LOK): 2000 nM

SMILES: CN1c2ccc(-c3ccc(C(=O)NCCO)cc3)cc2-c2[nH]ncc2S1(=O)=O
- Kd [2]: 6.8 µM

SMILES: Fc1cccc(COc2ccc(Nc3ncnc4sc(-c5ccc[nH]5)cc34)cc2Cl)c1 [GW707818]
- Kd [3]: > 10 µM

SMILES: Nc1nc(-c2ccc3c(N)n[nH]c3c2)cc(N2CCC[C@@H](C(=O)Nc3ccccc3)C2)n1.O=C(O)C(F)(F)F.O=C(O)C(F)(F)F [GSK2288359]
- Kd (IGF1R): > 10 µM
- Kd [3]: > 10 µM

SMILES: O=C(Nc1n[nH]c2nc(-c3ccco3)c(Br)cc12)c1ccc(CN2CCCC2)cc1.O=C(O)[C@H](O)[C@@H](O)C(=O)O [SB-742352]
- Kd (KIT): 66 nM

SMILES: CNc1nccc(-c2c(-c3ccc(F)cc3)ncn2CCCN2CCOCC2)n1 [SB-222516]
- Kd (LIMK2): > 10 µM

SMILES: COc1ccc(-c2oc3ncnc(N)c3c2-c2ccc(OC)cc2)cc1 [SB-589132]
- Kd (LATS1): > 10 µM

SMILES: COc1cc2c(Nc3cccc(NC(=O)c4ccccc4)c3)ncnc2cc1OCCCN1CCOCC1 [GSK223810]
- Kd (KIT): 300 nM
- Kd (LCK): 390 nM
- Kd (LYN): 130 nM

SMILES: CCc1nc(-c2cccc(C)c2)c(-c2ccnc(NC(=O)c3ccccc3)c2)s1
- Kd (IKK-epsilon): > 10 µM
- Kd (JNK3): 190 nM
- Kd (LATS2): > 10 µM

SMILES: CC(C)(C)c1ccc(-n2cnc3c(N)ncnc32)cc1 [SKF-97263]
- Kd [1]: 250 nM

SMILES: Cl.Cl.c1ccc(-c2cc3ccncc3cc2OC2CCNCC2)cc1 [GSK1122999]
- Kd (IKK-beta): 24 nM

SMILES: Oc1ccc2ncnc(Nc3ccc(OCc4ccccc4)cc3)c2c1 [GI262866]
- Kd (LTK): > 10 µM

SMILES: CN1CCC(n2cnc(-c3ccc(F)cc3)c2-c2ccnc(NC3CCNCC3)n2)CC1 [SB-229482]
- Kd (JNK2): 170 nM
- Kd (JNK3): 140 nM

SMILES: Cn1cc(-c2ccc3c(c2)CCN3C(=O)Cc2cccc(C(F)(F)F)c2)c2c(N)ncnc21 [GSK2606414]
- Kd (KIT): 5200 nM

SMILES: O=C(Nc1ccccc1)Nc1ccc(Oc2ccc3nccn3n2)cc1
- Kd (KIT): 99 nM

SMILES: O=C(Nc1ccccc1F)NC1CCN(c2ccnc(Nc3ccc(F)cc3)n2)C1 (centres unmarked) [GSK1379722]
- Kd (ICK): > 10 µM
- Kd (IGF1R): > 10 µM

SMILES: COc1ccc(NC(=O)Nc2ccc(C)c(-c3ccc(C(=O)Nc4ccncc4)cc3)c2)cc1 [GSK1398475]
- Kd (KIT): 44 nM

SMILES: Cl.c1ccc(Cn2ccc3cc(Nc4ncnc5ccccc45)ccc32)cc1 [GW275568]
- Kd [3]: > 10 µM

SMILES: COC(=O)c1c(-c2ccccc2)c2cc(Cl)ccc2c(=O)n1Cc1ccc(S(C)(=O)=O)cc1
- Kd (JNK1): 61 nM
- Kd (JNK2): 44 nM
- Kd (JNK3): 14 nM

SMILES: CCCc1ccc(S(=O)(=O)NC2CCN(c3ccnc(Nc4ccc(OC)cc4)n3)C2)cc1 (centres unmarked) [GSK1379737]
- Kd (LIMK2): > 10 µM
- Kd (LTK): 8.7 µM

SMILES: C[C@@H]1CCN(C(=O)CO)C[C@@H]1N(C)c1ncnc2[nH]ccc12
- Kd [4]: 120 nM
- Kd [3]: 0.011 µM
- Kd [2]: 0.0036 µM

SMILES: COC(=O)c1cccc(NC(=O)NCCNc2ccnc(Nc3ccc(F)cc3)n2)c1 [GSK1379883]
- Kd (HUNK): > 10 µM
